40 compounds from PubChem BioAssay (NCI) can be followed below.

The panel holds about 83,000 compounds, 20% with a hit somewhere; the sample as a whole holds those more often.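 Interpretation: 100, growth as untreated; towards 0, rising growth inhibition; 0, no net growth; 0 to -100, cell death. Compounds scoring below 10 were considered active.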 A number with no mark means an inactive call. The source made the active and inactive calls.

For the assay, the system named is M14 melanoma. Put plainly: NCI-60 one-dose screen, 48 h (100 = growth as untreated, 0 = no growth, -100 = all killed). The conditions noted are these: 10 µM. Here is the method: Growth inhibition of the M14 human tumor cell line is measured as a screen for anti-cancer activity. Cells are grown in 96 well plates and exposed to the test compound for 48 hours. Compounds are tested at a single concentration, which is 10^-5 M for most compounds. The reported endpoint is percent growth (GI% or GIPRCNT), where numbers from 0 - 100% represent growth inhibition, and numbers from -100% - 0 represent cell death. For example, a value of 40 represents 60% growth inhibition. A value of 0 means no net growth occurred over the course of the experiment. A value of -40 indicates 40% of cells at the beginning of the experiment died by the end of the experiment. A value of -100 means all cells are dead at the end of the experiment.
NCI-60 Human Tumor Cell Lines Screen was performed using the standard one-dose NCI protocol, which is described in more detail at https://dtp.cancer.gov/discovery_development/nci-60/default.htm.
Compounds with GIPRCNT values below 10 were considered active. Activity score was based on GIPRCNT using the following formula: […]
Score is 0 for GIPRCNT values of 100 or above, 50 for GIPRCNT values of 0, and 100 for GIPRCNT values of -100.
`O=[N+]([O-])c1ccc(-c2nc(-c3ccccc3)c(-c3ccccc3)n2-c2ccccc2)cc1`: the growth is 49.6%. Then `CC(C)/C=N/NC(N)=S`, with 84.4%; and `CCNC(=S)NN`, with 87.2%.

Turning to `Cc1ccc(C)c2c1sc1nc3n[nH]c(N)c3c(=N)n12`, the growth is 108%. Regarding `C(=C\c1nc2ccccc2s1)/c1ccc(N2CCOCC2)s1`, the growth was 36.6%. Consider `CCOC(=O)C(CCC1=NC(C)(C)CC(C)O1)C(=O)OCC` (stereo not given), for which the growth is 84%. As to `O=C(CCCC(=O)N/N=C/c1cc(Cl)ccc1O)N/N=C\c1cc(Cl)ccc1O`, the growth was 12.9%. In the case of `Nc1ccc2c(c1)Cc1cc(N)c(Cl)cc1-2`, the growth is 107%. Regarding `O=C(N/N=c1/ccoc2cccnc12)N1CCN(c2ncccn2)CC1`, the growth was 14.5%. Under `COCCOC(=O)NC(=O)Nc1ccc(/C(=N/O)c2ccc(Cl)cc2)cc1` stands 3.73% (active); under `CCCCOCCOCCOCc1cc2c(cc1Br)OCO2`, 110%; under `COc1cc(C2C=C(c3ccc(Cl)c(Cl)c3)N=C3SC(C)=CN32)cc(OC)c1OC` (stereo not given), 86.4%. Take `Cc1ccc(-c2cc(C(=O)Nc3ccc(S(=O)(=O)N4CCCCC4)cc3)[nH]n2)c(O)c1`: the growth is 62.2%. In the case of `O=C(c1ccc(Cl)cc1)c1no[n+]([O-])c1C(=O)c1ccc(Cl)cc1`, the growth was 92.5%. In the case of `NS(=O)(=O)c1ccc(N2N=C(c3ccc(-c4ccccc4)cc3)CC2c2ccc(Cl)cc2)cc1` (stereo not given), the growth was 98.2%. With `COc1cc(-c2cc(-c3cc(OC)c(OC)c(OC)c3)nc3nc(N)[nH]c(=O)c23)ccc1Oc1ccnc2cc(Cl)ccc12`, the growth was 12.6%. With `C=C[C@]1(C)C=C2C(=O)[C@@]3(O)OC(=O)[C@@]4(CCCC(C)(C)[C@H]34)[C@@]2(O)CC1`, the growth is -89% (active). Under `COc1cc(-c2cc(-c3ccc(C)cc3)nc3nc(N)[nH]c(=O)c23)ccc1Oc1ccnc2cc(Cl)ccc12` stands 101%. As for `CCC(O)c1ccc(Br)cc1NC(=O)c1cccc(Cl)c1` (stereo not given), the growth was 0.116% (active). Then `CN(C)Cc1cccs1`, with 94.8%; and `O=C1CC[C@@H](C(=O)N[C@H]2CSSC[C@@H](C(=O)N/C=C/c3ccc(O)cc3)NC(=O)[C@H](Cc3ccccc3)NC(=O)[C@@H]3CCCN3C(=O)[C@@H]3CCCN3C2=O)N1`, with 94.5%. Under `CN(C)c1ccc2c(c1)OC(N)=C(C#N)C2c1ccc2c(c1)CCCN2C` (stereo not given) stands 2.75% (active).

`O=C1CC[C@@H](C(=O)N[C@H]2CSSC[C@@H](C(=O)NCCc3ccccc3)NC(=O)[C@H](Cc3ccccc3)NC(=O)[C@@H]3CCCN3C(=O)[C@@H]3CCCN3C2=O)N1`: the growth was 97.8%. As to `C[C@]12CC[C@H]3[C@@H](CC=C4C[C@@H](O)CC[C@@]43C)[C@@H]1CC[C@@H]2C(=O)C/C=N/O`, the growth was 95.7%. Under `Cc1ccc(-n2c(-c3cc4c([nH]c5ccccc54)c(-c4cccc(O)c4)n3)n[nH]c2=S)cc1` stands -40.1% (active). Take `NC1CCC(Nc2nc(NCc3ccc(-c4ccccc4O)nc3)c3ncn(C4CCCC4)c3n2)CC1` (stereo not given): the growth is -81.5% (active).

Consider `COc1c(C)c(C)c(OC)c2c1[nH]c(=O)c1c3cccnc3cn21`, for which the growth was 103%. Consider `COc1ccc(C2C=C(c3ccc(OC)c(OC)c3)N=C3SC=CN32)c(Br)c1` (stereo not given), for which the growth was 55.9%. In the case of `COc1ccc(NC(=O)CCn2cnc3c(cc(-c4ccccc4)n3-c3ccccc3)c2=O)cc1`, the growth was 91.1%. As to `Cc1cn(C(=O)/C(Cl)=C(/Cl)C(=O)O)c2ccccc12`, the growth was 99.7%. As for `O=c1oc2cc(OS(=O)(=O)C3CC3)ccc2c2c1CCCCCC2`, the growth was 81.4%. Turning to `[O-]c1c[n+](-c2ccc(Cl)cc2)no1`, the growth was 104%. On to `COc1cc(OC)cc(-c2n/c(=C\c3c(O)[nH]c4ccc(OC)cc34)cc3c2=Nc2ccccc2-3)c1`, for which the growth was 21.4%. On to `Cc1cc(C)c2nc(C)c(C)[n+]([O-])c2c1`, for which the growth was 102%. On to `COc1ccc2c(=O)cc(C(Cl)(Cl)Cl)oc2c1`, for which the growth is -67.1% (active). Turning to `CNCCCNCCCN1C(=O)c2ccc3c4c(ccc(c24)C1=O)C(=O)N(CCCNCc1ccccc1OC)C3=O`, the growth was 0.979% (active). Under `O=C(/C=C/c1ccc(Cl)cc1)c1ccc(Br)cc1` stands 100%; under `CC1(C)Cc2c(cn(Cc3ccccc3)c2-c2ccccc2)-c2oncc21`, 100%; under `COc1ccc(C(=O)c2sc3nc(-c4cccs4)ccc3c2N)cc1OC`, 42.1%.

Regarding `COc1cc(CSc2nc3ccc(Cl)cc3c(=O)n2-c2ccccc2)cc(OC)c1OC`, the growth is 93.2%.
